KB-V1 MDR tox = KB-V1 MDR subline cytotoxicity. KB-V1 MDR cells viability, CellTiter-Glo, 72 h. Potency, µM (top dose mostly 46.1 µM), usual class: cytotoxic. hit rate 3.4% among 400,000; also: % is scaled to controls: 0 for no effect and ±100 for the full control effect; nearly all actives have a fitted effect of over 60% in size
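KB-V1, DMEM (no phenol red) + 10% FBS; cpd pin-transferred, titration series; 72 h, 37 degrees C; CellTiter-Glo, luminescence. Data normalized, curve-fit.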
SW480 rerep = DNA re-replication induction in SW480 cells; SW480 DNA re-replication, Hoechst DNA content imaging, 48 h; Potency, µM (titrated, usually from 46.1 µM), for inactives: top-dose re-replication activation, most hits filed as activators; hit rate 1.8% among 340,000; also: % of control where 0% means no effect; nearly all actives have a fitted effect of over 55% in size
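Image-based DNA-content assay: after two days of treatment, nuclei were labelled with the DNA dye Hoechst and imaged, and hits were compounds raising the count of nuclei showing high fluorescence intensity.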
HT1080 IDH1KD tx = toxicity to HT-1080 IDH1 knockdown cells (counter line) | HT-1080 IDH1 knockdown viability, ATP luminescence, 48 h | Potency, µM (series often up to 46.1 µM), for the others: top-dose activity, negative = toxicity, most hits filed as cytotoxic | hit rate 2% among 360,000;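 also: 0% = DMSO wells and -100% = cell-free medium wells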
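Using the IDH1-knockdown HT-1080 line run in the same batch and compound series as the NT line, viability after 48 h at 37 °C was determined by CellTiter-Glo luminescence and expressed as % activity.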
MCF10A rereplic = induces DNA re-replication in MCF 10a normal breast cells; hit rate 2.9% among 350,000; MCF 10A DNA re-replication, Hoechst nuclear intensity, 48 h; Potency, µM (series often up to 46.1 µM), without a hit: at the top dose activity, positive = re-replication, usual class: activators; also: % of control where 0% means no effect; nearly all actives have a fitted effect of over 50% in size
KB-3-1 cytotox = KB-3-1 parental cell cytotoxicity; Potency, µM (doses to about 46.1 µM), hits mostly cytotoxic; hit rate 1.4% among 400,000; KB-3-1 viability, CellTiter-Glo ATP luminescence, 72 h; AID 1347075; also: % is scaled to controls: 0 for no effect and ±100 for the full control effect; nearly all actives have a fitted effect of over 60% in size
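Parental KB-3-1 adenocarcinoma cells in phenol-red-free DMEM with 10% FBS were pin-treated with compounds at several concentrations, incubated 72 h at 37 °C, and viability read by CellTiter-Glo luminescence; concentration-effect curves were fitted after normalization.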
HT1080-NT tox = kills 2HG-producing HT-1080-NT fibrosarcoma cells; HT-1080-NT fibrosarcoma viability, CellTiter-Glo ATP luminescence, 48 h; Potency, µM (top dose mostly 46.1 µM), for the others: top-dose activity, negative = less viability, hits mostly cytotoxic; hit rate 1.6% among 360,000;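 also: NT is the 2HG producing partner of a matched IDH1 knockdown line; 0% = DMSO-treated cells and -100% = media-only wells without cells; nearly all actives have a fitted effect of over 55% in size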
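HT-1080-NT; 750 cells/well; 5% FBS RPMI; 48 h compound, 37 degrees C; CellTiter-Glo luminescence; curve fitting and curve-class assignment.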
* = called active by the depositor; i = inactive; ? = inconclusive; . = not tested or not shown; [ ] = dose if it differs, or a comment. Compounds with a hit are over-represented: about 8% of the library has one in this group of screens. Calls follow the shape of the dose curve; as a rule, active = well fitted curve in the direction sought with a large enough effect; inconclusive = small, poorly fitted or top-dose-only effect, or another doubt; inactive = no such curve, though single readings can be large; an effect the other way counts as inactive or inconclusive. Potency is read from the fitted curve at half-maximal effect.

SMILES | KB-V1 MDR tox | SW480 rerep | HT1080 IDH1KD tx | MCF10A rereplic | KB-3-1 cytotox | HT1080-NT tox
N#C/C(=C\c1ccc(Cl)cc1)C(=O)NCC1CCCO1 (centres undefined) | i | . | . | . | i | .
CCCCCCC(=O)Nc1nc(C)c(-c2csc(Nc3ccc(Cl)cc3)n2)s1 | i | ? | ? | ? | ? | 21µM*
CCOc1cc(/C=C2\CN(CC)C/C(=C\c3ccc(O)c(OCC)c3)C2=O)ccc1O | ? | ? | 2.9µM* | ? | ? | 2.6µM*
O=C(CC(Nc1ccccc1)C(=O)O)c1ccccc1 (centres undefined) | i | 14% | 3% | 23% | i | 13%
Cc1cccc(S(=O)(=O)Nc2ccc(-c3cn4ccccc4n3)cc2)c1 | 23µM* | -1% | 3% | 13% | i | 5%
Cc1ccccc1-c1ccc(/C=C2/SC(N3CCOCC3)=NC2=O)o1 | ? | ? | ? | 16µM* | i | -24%
CCOC(=O)C1=C(c2ccccc2)N=c2s/c(=C\c3cccc(O)c3)c(=O)n2C1c1cccs1 (centres undefined) | i | ? | ? | ? | i | ?
O=C(Nc1c(Cl)cccc1Cl)c1cccc2c1C(=O)N(C1CCCCC1)C2 | i | . | . | . | i | .
O=C1CCCC2=C1C(c1ccc(OS(=O)(=O)c3ccc(Cl)cc3)cc1)C1=C(CCCC1=O)O2 | 4.6µM* | 11% | 12% | ? | ? | 6%
O=C(Cc1cccs1)N(Cc1cccs1)C1(C(=O)NC2CCCC2)CCCCC1 | 8.2µM* | 9% | 2% | 14% | ? | 4%
COc1ccc(OC)c(NC(=O)CN(C)S(=O)(=O)c2ccc3[nH]c4c(c3c2)CCCC4)c1 | i | . | . | . | i | .
Cc1c(NC(=O)Nc2ccc(Cl)c(C(F)(F)F)c2)c(=O)n(-c2ccccc2)n1C | i | . | . | . | i | .
COc1ccc(OC(C)C(=O)N(C)Cc2nc(-c3ccc(OC)cc3)no2)cc1 (centres undefined) | 18µM* | -18% | 0% | 9% | ? | ?
Cc1cc2c(n1-c1ccc(C(=O)NCCc3ccc(Cl)cc3)cc1)CCC(C)C2 (centres undefined) | i | . | . | . | i | .
CC(C)CN(CC(C)C)c1ccc(/C=C/c2ccnc3ccccc23)cc1 | i | . | . | . | i | .
O=C(C1CCC(CNS(=O)(=O)c2cccs2)CC1)N1CCN(c2ccc(F)cc2)CC1 (centres undefined) | i | 26% | -17% | 16µM* | ? | -13%
CCCCN1/C(=C/c2ccc3ccccc3[n+]2CC)Sc2ccccc21 | i | -1% | 15µM* | 8% | i | ?
Cc1cc2oc(C(=O)Nc3ccc(S(N)(=O)=O)cc3)cc(=O)c2cc1C | i | . | . | . | i | .
CCCCOc1ccc(S(=O)(=O)NCc2csc(C)n2)cc1 | ? | -5% | -22%[9.24 µM] | -2% | 18µM* | ?
CC(Sc1nccn1C)C(=O)Nc1ccccc1C#N (centres undefined) | i | . | . | . | i | .
O=C(c1ccc(Cn2cc(Br)cn2)cc1)N1CCN(c2ccccc2)CC1 | i | 15µM* | ? | 21µM* | i | ?
O=C(Nc1ccccc1N1CCOCC1)c1ccc([N+](=O)[O-])o1 | ? | ? | 1% | 6% | i | -3%
Cc1nc(C)c2c(=O)cc(-c3ccccc3)[nH]c2n1 | 3.2µM* | 8.9µM* | 8.9µM* | 7.9µM* | 7.1µM* | 10µM*
Cc1cc(S(=O)(=O)NCc2cccs2)ccc1-n1cnnn1 | i | -1% | 8% | 0% | i | 0%
